In PubChem BioAssay:
Active and inactive are the calls of the source.

Legend:
Albumin (Bos taurus) = Albumin (Bos taurus) (UniProt P02769); assay: bovine serum albumin binders on microarray, profiling panel, artefact control for SMM control protein annotation, biochemical, small-molecule microarray, Alexa647 label, 635/667 nm fluorescence (AID 1118); settings: BSA-A647 binding, fluorescence 635 nm, higher = more signal;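 further: score merges 667 nm emission intensity and signal-to-noise per printed compound spot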
[1] = small-molecule microarray binders of probe aXIP, primary screen, biochemical, NeuroSMM set, 635/667 nm fluorescence (AID 1119); settings: higher = more signal, called active from +8 up or from −8 down;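 further: probe is the protein aXip251-270 applied at 1 µg/mL to compound-printed slides; binding of probe to printed compounds measured as 667 nm fluorescence plus signal to noise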
[2] = small-molecule binders of probe aNOTCH3, primary screen, biochemical, small-molecule microarray, 635/667 nm fluorescence (AID 1120); settings: higher = more signal;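 further: probe is a biotin-tagged antibody raised against NOTCH3 rather than NOTCH3 protein; score merges spot fluorescence near 667 nm with spot signal to noise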
[3] = small-molecule binders of probe aNOTCH2, primary screen, biochemical, small-molecule microarray, 635/667 nm fluorescence (AID 1121); settings: higher = more signal;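 further: score merges feature fluorescence read at 667 nm with its signal to noise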
[4] = target: Carbonic anhydrase 2 (Homo sapiens) (UniProt P00918); assay: CAII small-molecule binders, profiling panel, biochemical, small-molecule microarray, Alexa647-labelled CAII (AID 1122); settings: CAII-A647 binding fluorescence, higher = more signal
[5] = COS7 lysate on small-molecule microarray, probe aHis, 635 nm (AID 1123); settings: COS7 cell lysate, fluorescence, higher = more signal;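 further: z-score combines 667nm fluorescence intensity with signal-to-noise per printed compound spot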
[6] = compound binding in COS7 lysate, probe aLAP1, primary screen, cell lysate, small-molecule microarray (AID 1124); settings: probe aLAP1, fluorescence, higher = more signal;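 further: lysate comes from COS7 cells expressing LAP1 and is applied at 0.3 µg/mL; score merges spot fluorescence near 667 nm with signal-to-noise over triplicate slides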
Sam68 (KHDRBS1) = assay: Sam68 small-molecule binders, primary screen, biochemical, small-molecule microarray, 635 nm fluorescence (AID 1125); settings: small-molecule microarray binding, higher = more signal;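 further: score merges 667 nm channel intensity with signal to noise over triplicate slides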
[7] = system: Chordin-like protein 2 (CHRDL2); assay: CHRDL2 small-molecule binders, primary screen, biochemical, small-molecule microarray, 635 nm fluorescence (AID 1126); settings: small-molecule microarray binding, fluorescence 635 nm; higher = more signal;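 further: printed compound slides probed with Chrdl2 protein at 4 µg/mL for 1 h at 4 C; score merges 667 nm emission intensity with signal to noise over three replicate slides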
[8] = target: Concanavalin-A (Canavalia ensiformis) (UniProt P02866); assay: ConA small-molecule binders, primary screen, artefact control for SMM control protein annotation, biochemical, small-molecule microarray, Alexa647 label, 635 nm (AID 1127); settings: ConA-A647 binding fluorescence, higher = more signal;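 further: z combines 667 nm emission intensity with signal-to-noise across three replicate slides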
Concanavalin-A (Canavalia ensiformis), sequence (P02866 whole entry, looked up): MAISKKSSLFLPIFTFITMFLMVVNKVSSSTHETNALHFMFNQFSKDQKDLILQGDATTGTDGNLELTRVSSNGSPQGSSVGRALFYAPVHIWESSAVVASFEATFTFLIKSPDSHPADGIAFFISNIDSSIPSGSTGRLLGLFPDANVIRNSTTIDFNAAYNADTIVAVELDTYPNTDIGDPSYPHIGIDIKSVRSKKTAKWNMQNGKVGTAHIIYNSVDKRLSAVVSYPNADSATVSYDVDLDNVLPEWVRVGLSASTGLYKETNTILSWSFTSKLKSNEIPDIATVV

Albumin (Bos taurus), sequence (P02769 whole entry, looked up): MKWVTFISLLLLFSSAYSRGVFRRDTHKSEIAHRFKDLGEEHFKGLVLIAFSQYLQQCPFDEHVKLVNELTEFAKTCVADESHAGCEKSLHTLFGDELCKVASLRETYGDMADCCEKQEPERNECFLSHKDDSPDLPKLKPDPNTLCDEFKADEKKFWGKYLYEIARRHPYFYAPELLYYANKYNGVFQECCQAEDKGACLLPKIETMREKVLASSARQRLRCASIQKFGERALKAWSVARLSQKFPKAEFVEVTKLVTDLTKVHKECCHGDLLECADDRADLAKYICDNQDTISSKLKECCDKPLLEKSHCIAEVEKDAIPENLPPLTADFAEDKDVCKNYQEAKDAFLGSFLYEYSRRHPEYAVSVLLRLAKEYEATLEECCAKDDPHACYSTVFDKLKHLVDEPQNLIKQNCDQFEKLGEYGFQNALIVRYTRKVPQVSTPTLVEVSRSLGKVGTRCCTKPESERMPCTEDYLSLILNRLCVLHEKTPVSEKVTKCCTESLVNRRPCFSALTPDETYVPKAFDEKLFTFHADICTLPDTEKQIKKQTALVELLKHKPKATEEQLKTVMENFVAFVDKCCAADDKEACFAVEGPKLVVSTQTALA

SMILES | composite z-score (Albumin (Bos taurus)) | composite Z-score [1] | composite z-score [2] | composite z-score [3] | composite z-score [4] | composite z-score [5] | composite z-score [6] | composite z-score (Sam68 (KHDRBS1)) | composite z-score [7] | composite z-score [8]
COc1cc(CO)cc(I)c1O[C@H]1C=C(C(=O)NCCO)C[C@@H](N(CCN2CCOCC2)C(=O)C2CCOC2)[C@@H]1O (stereo not given in full) | -1.02 | 0.0953 (inactive) | 0.189 | -0.0729 | 0.0321 | -0.204 | 0.459 | 0.322 | 0.486 | -0.169
CN(C)CCCNC(=O)[C@@]1(C)c2ccccc2C(=O)N(Cc2cc(F)cc(C(F)(F)F)c2)[C@H]1c1ccc(CO)cc1 | 0.56 | 0.101 (inactive) | -0.159 | -0.0895 | 0.769 | -0.065 | 0.457 | 0.303 | -1.66 | -0.282
Cc1ccc(S[C@]2(C(=O)NC(C)C)CC(=O)N(Cc3ccccc3Cl)[C@@H]2c2ccc(CO)cc2I)cc1 | 0.408 | 0.219 (inactive) | -0.469 | -0.168 | 0.779 | 1.21 | -0.147 | 0.462 | -0.793 | -0.139
O=C1[C@H]2C=C(Br)[C@H](C[C@@H]2OCCCCO)[C@@]12CO2 | 0.0664 | 0.572 (inactive) | -0.0918 | -0.162 | -0.191 | -0.574 | 0.102 | -0.264 | 0.483 | -0.0118
C=C(CCCC)C(=O)CC[C@@H](OC(=O)c1cccnc1)c1ccc(CO)o1 | 0.477 | -0.261 (inactive) | 0.205 | -0.127 | 0.618 | 0.28 | 0.194 | 1.31 | 0.844 | 1.02
[N-]=[N+]=NCc1ccccc1C[C@]1(C(=O)N2CCOCC2)N=C(c2ccc(OCCCO)cc2)O[C@H]1c1ccccc1N=[N+]=[N-] | 0.889 | -0.235 (inactive) | 0.311 | -0.0301 | 0.53 | 2.53 | 0.798 | 1.34 | 0.519 | 1.04
COC(=O)C(CC#Cc1ccc2c(c1)[C@]1(C(=O)N2)[C@H](c2ccc(O)cc2)N2[C@H](c3ccccc3)[C@H](c3ccccc3)OC(=O)[C@H]2[C@@H]1C(=O)Nc1nc2ccccc2s1)C(=O)OC | 0.847 | -0.516 (inactive) | 0.138 | -0.0454 | 0.556 | 2.21 | 0.445 | 1.31 | 0.806 | 1.12
CC(C)(C)OC(=O)CC[C@@]1(C(=O)NCC(O)CO)N=C(c2ccc(OCCCO)cc2)O[C@@H]1c1ccccc1N=[N+]=[N-] (stereo not given in full) | 0.866 | 0.559 (inactive) | 0.183 | 0.0083 | 0.741 | 3.53 | 0.537 | 1.16 | -0.121 | 1.2
C=CCNC(=O)[C@@H]1[C@H]2C(=O)O[C@H](c3ccccc3)[C@H](c3ccccc3)N2[C@H](c2ccc(OCCO)cc2)[C@@]12C(=O)Nc1ccc(C#Cc3ccc(OC)cc3)cc12 | 0.77 | 0.883 (inactive) | 0.102 | -0.0464 | 0.331 | 1.14 | 0.606 | 1.3 | 0.605 | 1.13
C=CC[C@@]1(C(N)=O)N=C(c2ccc(OCCCO)cc2)O[C@@H]1c1ccccc1CN=[N+]=[N-] | 0.85 | -0.631 (inactive) | 0.185 | -0.0712 | 0.875 | 3.25 | 1.13 | 1.3 | -0.41 | 1
COCCOC(=O)N1C(=O)[C@@]2(c3cc(C#CC4=CCCCC4)ccc31)[C@H](C(=O)Nc1nc3ccccc3s1)[C@H]1C(=O)O[C@H](c3ccccc3)[C@H](c3ccccc3)N1[C@@H]2c1ccc(OCCO)cc1 | 0.1 | -0.114 (inactive) | 0.0286 | -0.148 | 0.0924 | 0.417 | 0.338 | 1.16 | 0.984 | 1.03
COc1ccc(COC2OC[C@]3(C)[C@H]4C5=C(CN3C(=O)OC(C)(C)C)[C@H](C)C(CO)C(CO)C5CC[C@@H]24)cc1 (stereo not given in full) | 0.73 | 0.086 (inactive) | 0.339 | 0.191 | 0.513 | 0.814 | 0.846 | 0.567 | -0.888 | 0.927
C=CC[C@]12N=C(c3ccc(OCCCO)cc3)O[C@H]1c1ccccc1N(Cc1ccccc1)C2=O | -0.0059 | 1.2 (inactive) | 0.0225 | -0.078 | 0.669 | 2.12 | 0.38 | 0.98 | 0.317 | 0.385
COc1ccc(CCNC(=O)[C@@]2(C)c3ccccc3C(=O)N(Cc3cc(F)cc(C(F)(F)F)c3)[C@H]2c2ccc(CO)cc2)cc1 | -0.825 | 0.633 (inactive) | -0.189 | -0.054 | 0.726 | 1.71 | 0.54 | -0.342 | 0.126 | -0.307
COC(=O)[C@@]1(Cc2ccc(F)cc2)[C@H]2c3cc(C(=O)N(C)C)n(Cc4nc5ccccc5[nH]4)c3C[C@H]2CN1C(=O)c1ccccc1 | 1.05 | 0.0895 (inactive) | 0.392 | 0.0274 | 0.824 | 3.03 | 0.35 | 0.651 | -0.41 | 0.683
